# Laboratory results reported in PubChem BioAssay AID1259420 (Broad Institute, 2018).
# Values joined by “and” are separate entries in the source; they are usually repeats but may differ in a detail not shown here. Equal entries are not always repeated. Out of some 1,000 compounds screened, about 250 (25%) were called active. Roughly 31% stayed inconclusive and do not appear here. Only a sample is shown. Entries with a potency or affinity are not part of this list. A number with no mark means an inactive call. No rule for the calls is given here.
# Test: compound activity on host-cell Toxoplasma growth – dose response (AID 1259420);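 also: host cells were HeLa; final incubation lasted 72 hours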
# Conditions: Toxoplasma gondii growth in host cells, no IFN-gamma
structure (smiles),measurement,setting,value
Cc1cccc(-c2ccc([C@@H]3[C@@H](CO)N4C(=O)CN(C(=O)c5ccc6c(c5)OCO6)C[C@H]34)cc2)c1,max activity,at 19.5 µM unless noted,-5.13% [at 0.3 µM]
Cc1cccc(-c2ccc([C@H]3[C@H]4CN(C(=O)c5ccc6c(c5)OCO6)CC(=O)N4[C@H]3CO)cc2)c1,max activity,at 19.5 µM unless noted,11.6%
COc1ccc(-c2ccc3c(c2)[C@H]2[C@H](CCN2C(=O)Nc2ccccc2OC)[C@H](CO)N3C)cc1,max activity,at 19.5 µM unless noted,-12.3% [at 0.6 µM]
CN1c2ccc(C3=CCCCC3)cc2[C@@H]2[C@@H](CCN2C(=O)C2CCOCC2)[C@H]1CO,max activity,at 19.5 µM unless noted,-17.2% [at 5 µM]
N#Cc1ccc(-c2ccc3c(c2)[C@@H]2[C@@H](CCN2C(=O)C2CCCCC2)[C@@H](CO)N3)cc1,max activity,at 19.5 µM unless noted,24.3%
N#Cc1ccc(-c2ccc3c(c2)[C@H]2[C@H](CCN2C(=O)C2CCCCC2)[C@@H](CO)N3)cc1,max activity,at 19.5 µM unless noted,-26.1% [at 5 µM]
CCc1cnc(N2CCc3cc(C(=O)NCC4CC4)c(N(C)C)nc3CC2)nc1,max activity,at 19.5 µM unless noted,11.8% [at 0.6 µM]
CO[C@@H]1CCN(S(=O)(=O)N(C)C)C[C@@H]1Cc1cccc(C)c1,max activity,at 19.5 µM unless noted,-8.52% [at 10 µM]
CCCCOCCOCCOCc1cc2c(cc1CCC)OCO2,max activity,at 19.5 µM unless noted,-10.5% [at 10 µM]
Cc1nc(N2CCCC2)nc2c1CCN(C(=O)c1ccoc1C)CC2,max activity,at 19.5 µM unless noted,-19.1% [at 10 µM]
Cc1cc2nc(CN3CCCC(CCc4ccc(F)cc4F)C3)cc(=O)n2[nH]1 (configuration not stated),max activity,at 19.5 µM unless noted,5.72%
O=C(Nc1ccc(F)cc1)N1CC(=O)N2[C@H](CO)[C@@H](c3ccc(-c4cccc(F)c4)cc3)[C@@H]2C1,max activity,at 19.5 µM unless noted,-6.88%
Cc1ccc(-c2ccc([C@H]3[C@H]4CN(C(=O)NC(C)C)CC(=O)N4[C@H]3CO)cc2)cc1,max activity,at 19.5 µM unless noted,-10.6% [at 0.6 µM]
O=C(c1cnccn1)N1CC(=O)N2[C@H](C1)[C@H](c1ccc(-c3cccc(F)c3)cc1)[C@@H]2CO,max activity,at 19.5 µM unless noted,-9.23% [at 0.16 µM]
O=C(c1cnccn1)N1CC(=O)N2[C@H](C1)[C@@H](c1ccc(-c3cccc(F)c3)cc1)[C@@H]2CO,max activity,at 19.5 µM unless noted,25.6%
O=C(c1cnccn1)N1CC(=O)N2[C@H](CO)[C@H](c3ccc(-c4cccc(F)c4)cc3)[C@@H]2C1,max activity,at 19.5 µM unless noted,-10.6% [at 0.3 µM]
O=C(Nc1ccc(F)cc1)N1CC(=O)N2[C@H](CO)[C@@H](c3ccc(-c4cccc(F)c4)cc3)[C@H]2C1,max activity,at 19.5 µM unless noted,13.4%
C/C=C/c1ccc([C@H]2[C@@H](CO)N3C(=O)CN(C(=O)Nc4ccc(F)cc4)C[C@@H]23)cc1,max activity,at 19.5 µM unless noted,-13% [at 0.16 µM]
O=C(c1cnccn1)N1CC(=O)N2[C@H](CO)[C@H](c3ccc(-c4cccc(F)c4)cc3)[C@H]2C1,max activity,at 19.5 µM unless noted,15.4% and 19.8%
CC1CCCCN1C(=O)c1ccnn1-c1ccc2ccc(-c3ccccc3)cn12 (configuration not stated),max activity,at 19.5 µM unless noted,-6.05% [at 5 µM]
CC(=O)O[C@@H]1CC2C(C)(CC[C@H](O)C2(C)C)C2CC[C@]3(C)C(=CC(=O)O[C@H]3c3ccoc3)C21C (some centres not stated),max activity,at 19.5 µM unless noted,-5.91% [at 10 µM]
CC(C)n1cnc2c(NCC3CC3)nc(C3CCN(C(=O)c4cccc(F)c4F)CC3)cc21,max activity,at 19.5 µM unless noted,5.98% [at 1.2 µM]
Cc1ccccc1-c1ccc(C2[C@@H]3CN(Cc4cocn4)C[C@H]2N3)cc1 (some centres not stated),max activity,at 19.5 µM unless noted,20.2%
COCC1COCCC12CCN(C(=O)c1ccc(C)nc1)CC2 (configuration not stated),max activity,at 19.5 µM unless noted,6.91% [at 2.6 µM]
CCCN(C/C=C/I)C1CCc2cccc(O)c2C1 (configuration not stated),max activity,at 19.5 µM unless noted,15.1%
CC(C)NC(=O)N1CC(=O)N2[C@@H](CO)[C@H](c3ccc(/C=C/c4ccccc4)cc3)[C@@H]2C1,max activity,at 19.5 µM unless noted,-13.4% [at 0.16 µM]
O=C(C1CCOCC1)N1CC(=O)N2[C@H](C1)[C@H](c1ccc(/C=C/c3ccccc3)cc1)[C@@H]2CO,max activity,at 19.5 µM unless noted,-15.6% [at 2.6 µM]
CC1=NN(C2CCS(=O)(=O)C2)C(=O)C1(Sc1ccccc1)Sc1ccccc1 (configuration not stated),max activity,at 19.5 µM unless noted,14.4% [at 10 µM]
CC(C)CC#Cc1ccc([C@H]2[C@@H](CO)N3C(=O)CN(C(=O)c4cccc(F)c4)C[C@@H]23)cc1,max activity,at 19.5 µM unless noted,25.4%
CC(C)C#Cc1ccc([C@@H]2[C@@H](CO)N(C(=O)c3cccc(F)c3)[C@H]2C#N)cc1,max activity,at 19.5 µM unless noted,-12.4% [at 10 µM]
O=C(CC1CC1)N[C@H]1CN(C(=O)c2ccoc2)C[C@@H]2CCCO[C@H]21,max activity,at 19.5 µM unless noted,-10.1% [at 10 µM]
CCc1c(C)sc2c1CCN(Cc1nc(-c3cccc(C)c3)oc1C)C2c1ccccc1 (configuration not stated),max activity,at 19.5 µM unless noted,-7.44% [at 0.08 µM]
O=C1CNC[C@@H]2[C@@H](c3ccc(C#Cc4cccnc4)cc3)[C@@H](CO)N12,max activity,at 2.6 µM,9.41%
same,max activity,at 10 µM,-13%
CC(C)(O)C#Cc1cccc(-c2n[nH]c(Cc3ccccc3)n2)c1,max activity,at 19.5 µM unless noted,21.1%
CCc1ccc(S(=O)(=O)N2CCC3(CC2)NCCN=C3NCc2cc(F)cc(F)c2)cc1,max activity,at 19.5 µM unless noted,-11.1% [at 0.08 µM]
Cc1cccc(CNC2=NCCNC23CCN(S(=O)(=O)c2ccc4c(c2)CCCC4)CC3)c1,max activity,at 19.5 µM unless noted,-9.87%
O=S(=O)(c1ccc2c(c1)CCCC2)N1CCC2(CC1)NCCN=C2NCc1ccc2c(c1)OCO2,max activity,at 19.5 µM unless noted,-6.04% [at 0.08 µM]
Cc1ccc(CNC2=NCCNC23CCN(S(=O)(=O)c2ccc(Cl)s2)CC3)cc1,max activity,at 19.5 µM unless noted,-6.39% [at 2.6 µM]
CCc1ccccc1-c1cccc(-n2cnnc2)c1,max activity,at 19.5 µM unless noted,23.8% [at 10 µM]
CCc1cc(C(=O)Nc2ccc(C)cc2-c2cc(C)[nH]n2)c2c(C)noc2n1,max activity,at 19.5 µM unless noted,-5.68% [at 5 µM]
CN(C)CCN1CCOCC2(CCCN(C(=O)c3ccc4cc[nH]c4c3)C2)C1 (configuration not stated),max activity,at 19.5 µM unless noted,-5.04% [at 2.6 µM]
COCC1CN(Cc2cc(C)on2)Cc2c1cnn2CC1CC1 (configuration not stated),max activity,at 19.5 µM unless noted,-5.27% [at 10 µM]
COc1ccc(-n2c(C)c([N+](=O)[O-])c3ccc(O)cc32)cc1,max activity,at 19.5 µM unless noted,7.23% [at 1.2 µM]
COc1ccc(S(=O)(=O)N2CCCCN3[C@H](C2)[C@@H](c2ccc(C#CCC(C)C)cc2)[C@@H]3CO)cc1,max activity,at 19.5 µM unless noted,29.4% [at 10 µM]
COCCC(=O)C1Cc2nc(-c3ccccc3)sc2N1CC1CC1 (configuration not stated),max activity,at 19.5 µM unless noted,-9.12% [at 0.3 µM]
O=C(C1CCCCC1)N1C[C@@H]2N[C@H](C1)C2c1ccc(-c2ccccc2F)cc1 (some centres not stated),max activity,at 19.5 µM unless noted,13.7% [at 2.6 µM]
C=CCN1C(=O)CC[C@H]2[C@@H]1CCN2S(=O)(=O)CC,max activity,at 19.5 µM unless noted,-17.5% [at 10 µM]
CCCNC(=O)N1C[C@@H]2N[C@H](C1)C2c1ccc(-c2ccc(OC)cc2)cc1 (some centres not stated),max activity,at 19.5 µM unless noted,11.6% [at 21 µM]
Cc1ccc(CN2CC3CN(Cc4cccc(F)c4)CC3C2)s1 (configuration not stated),max activity,at 19.5 µM unless noted,-13.6% [at 1.2 µM]
Cc1cnc(N2CCC3(CCN(CC4CC4)C3=O)CC2)nc1,max activity,at 19.5 µM unless noted,-10.4%
COCC#Cc1ccc([C@@H]2[C@@H](CO)N3C(=O)CN(C(=O)c4ccncc4)C[C@@H]23)cc1,max activity,at 19.5 µM unless noted,-8.48% [at 10 µM]
CC(C)[C@H](CO)Nc1nc(Nc2ccc(C(=O)O)c(Cl)c2)c2ncn(C(C)C)c2n1,max activity,at 19.5 µM unless noted,-10.3% [at 10 µM]
O=C(NCc1ccccc1)C1CC2(CO1)CN(C(=O)c1ccc(F)cc1)c1ccccc12 (configuration not stated),max activity,at 19.5 µM unless noted,-16.3% [at 10 µM]
O=C1N(CC2CC2)CCC12CCCN(Cc1cncc(Cl)c1)CC2 (configuration not stated),max activity,at 19.5 µM unless noted,-16.7% [at 10 µM]
O=C(Nc1ccc(F)cc1)N1CC(=O)N2[C@@H](CO)[C@@H](c3ccc(C4=CCCC4)cc3)[C@@H]2C1,max activity,at 19.5 µM unless noted,14.9%
N#C[C@@H]1N[C@H](CO)[C@H]1c1ccc(-c2cccc(F)c2)cc1,max activity,at 19.5 µM unless noted,13.1%
CS(=O)(=O)N1CCN(C2CCOCC2)CC(C(=O)O)C1 (configuration not stated),max activity,at 19.5 µM unless noted,-14.9% [at 5 µM]
COc1ccc(-c2nc(CN(c3ccccc3OC)S(=O)(=O)c3ccccc3)c(C)o2)cc1,max activity,at 19.5 µM unless noted,-9.94% [at 0.6 µM]
CCOc1ccc(-c2nc(CN(c3ccc(OC)cc3)S(=O)(=O)c3cccs3)c(C)o2)cc1,max activity,at 19.5 µM unless noted,18.6% [at 10 µM]
CC(C)Oc1ccc(NC(=O)c2nc3c(n2C(C)C)CCN(C(=O)c2ccccc2)C3)cc1,max activity,at 19.5 µM unless noted,12.7% [at 0.08 µM]
CCOC(=O)c1nn(Cc2ccccc2)c2c1CN(C(=O)CN1CC(c3ccccc3)CC1=O)CC2 (configuration not stated),max activity,at 19.5 µM unless noted,-13.6%
O=C(C1CCOCC1)N1CC(=O)N2[C@@H](CO)[C@@H](c3ccc(C#CC4CCCCC4)cc3)[C@@H]2C1,max activity,at 19.5 µM unless noted,14.6%
CC(C)C#Cc1ccc([C@H]2[C@@H](CO)N3C(=O)CN(C(=O)NC4CCCC4)C[C@H]23)cc1,max activity,at 19.5 µM unless noted,-5.62% [at 10 µM]
Cc1nc2ccccc2n1CC(O)Cn1c2ccccc2c2ccccc21 (configuration not stated),max activity,at 19.5 µM unless noted,-12.4%
O=C(Cc1cccnc1)N1CC(=O)N2[C@H](CO)[C@H](c3ccc(C#CC4CCCCC4)cc3)[C@H]2C1,max activity,at 19.5 µM unless noted,-8.11% [at 0.3 µM]
CN(C)C(=O)COCc1cncc2c1CCN(c1ccccn1)C2,max activity,at 19.5 µM unless noted,-8.88% and 11.8%
Cc1ccccc1S(=O)(=O)N1CCCCN2[C@H](C1)[C@H](c1ccc(C#CCN(C)C)cc1)[C@@H]2CO,max activity,at 19.5 µM unless noted,20.9% [at 10 µM]
Clc1ccccc1CSc1nc(NC2CCCCC2)c2ccccc2n1,max activity,at 19.5 µM unless noted,12.5%
CS(=O)(=O)N1CC(=O)N2[C@H](CO)[C@@H](c3ccc(Br)cc3)[C@H]2C1,max activity,at 19.5 µM unless noted,4.03%
COc1cccc(-c2ccc(C3[C@H]4CNC[C@@H]3N4C(=O)NC3CCCCC3)cc2)c1 (some centres not stated),max activity,at 19.5 µM unless noted,28.1%
COc1cccc(-c2ccc(C3[C@H]4CNC[C@@H]3N4CC3CCCCC3)cc2)c1 (some centres not stated),max activity,at 19.5 µM unless noted,15.2%
